Data from PubChem BioAssay (Tox21).
Results filed as inconclusive are left out. Calls of active or inactive are those of the source. Calls follow the shape of the full dose curve.

Assay: qHTS assay to identify small molecule agonists of H2AX - cell viability counter screen (AID 1224847); also: nearly all actives have a fitted effect of over 30% in size; as to activity change, negative = cytotoxicity: top concentration of the series differs between compounds
Conditions: CHO-K1 viability, CellTiter-Glo luminescence, 3 h; series mostly up to 154 µM; activity change, negative = cytotoxicity: at the top concentration
Description: National Center for Advancing Translational Sciences [NCATS]
NIH Chemical Genomics Center [NCGC]
U.S. Environmental Protection Agency [EPA]
National Institutes of Environmental Health Sciences [NIEHS]
National Toxicology Program [NTP]
U.S. Food and Drug Administration [FDA]
HTRF phospho-H2AX (Ser139) assay (Cisbio Bioassays, US) enables the quantitative detection of the histone variant H2AX when phosphorylated on serine 139. When double-stranded DNA breaks, either by ionizing radiation or endogenous physiological processes, H2AX becomes phosphorylated at Ser139. This phospho-Ser139 serves as a sensitive biomarker for the detection of such breaks, localizing the site of DNA repair. So, HTRF phospho-H2AX Ser139 is a pertinent assay to study genome stability, the cell cycle, DNA repair, and it serves as a biomarker for cancer, and to understand aging. Wild type CHO-K1 cells were used to identify the inducers of Phospho-H2AX Ser 139 from the Tox21 compound collections. Also cytotoxicity of the Tox21 10K compound library against the CHO-K1 cell line was tested by measuring the cell viability using CellTiter-Glo assay (Promega, Madison, WI).
Tox21 Assay Protocol Summary:
The CHO-K1 cells suspended in culture medium containing 10% FBS were dispensed at 1000 cells/ 3 ul/well in 1536-well white wall/solid bottom plates (Greiner Bio-One North America, NC) using a Multidrop Combi (Thermo Fisher Scientific Inc., Waltham, MA). After the assay plates were incubated at 37C overnight, 23 nl of compounds at 15 concentrations (from 5-48 columns) or positive control (from 1 to 4 columns) were transferred to the assay plates using a Pintool station (Wako, San Diego, CA) into each well resulting in a final DMSO concentration of 0.76%. After 3hr incubation at 37C, 3 uL/well CellTiter-Glo luminescent cell viability reagent (Promega Corporation, Madison, WI) was added using a Flying Reagent Dispenser (FRD) (Aurora Discovery, CA). After incubation at room temperature for 30 min, the luminescence intensity was read using a ViewLux plate reader (PerkinElmer, Waltham, MA).
% is scaled to controls: 0 for no effect and ±100 for the full control effect; potency is read from the fitted curve at half-maximal effect.

SMILES | activity change, negative = cytotoxicity | Potency
Cc1c(C)c2c(c(C)c1OC(=O)CCC(=O)OCCO)CC[C@@](C)(CCC[C@H](C)CCC[C@H](C)CCCC(C)C)O2 | 0.924% [at 70.9 µM] (inactive) | –
N#[N+]c1ccc2c(S(=O)(=O)[O-])cccc2c1O | -11.2% (inactive) | –
C1COC1 | 1.72% (inactive) | –
O=Cc1c2ccccc2c(Cl)c2ccccc12 | 2.9% [at 70.9 µM] (inactive) | –
CCC1CO1 (stereo not given) | -0.582% (inactive) | –
CC(C)=CCC1C(=O)N(c2ccccc2)N(c2ccccc2)C1=O | -0.248% [at 70.9 µM] (inactive) | –
N#CCc1ccc(Cl)cc1Cl | 0.977% (inactive) | –
CCOC(=O)c1ccc(O)c(O)c1 | 9.96% [at 70.9 µM] (inactive) | –
CC(=O)OCC(=O)NCCCOc1cccc(CN2CCCCC2)c1 | 1.61% [at 70.9 µM] (inactive) | –
CC(C)COCC(CN(Cc1ccccc1)c1ccccc1)N1CCCC1 (stereo not given) | – | 43.8 µM (active)
c1csc(SSc2cccs2)c1 | -6.31% (inactive) | –
COc1ccccc1N1CCN(CC(O)COc2cccc3ccccc23)CC1 (stereo not given) | – | 49.2 µM (active)
CCC(C)COC(C)=O (stereo not given) | -0.369% (inactive) | –
C[C@]12CC[C@@H]3c4ccc(O)cc4CC[C@H]3[C@@H]1CC[C@@H]2OC(=O)CCC1CCCC1 | – | 56.6 µM (active)
NC(=O)c1ccncc1 | 1.61% (inactive) | –
CCC(=O)OC | -0.0386% (inactive) | –
COc1ccc(OC(=O)N(CC(=O)O)Cc2ccc(OCCc3nc(-c4ccccc4)oc3C)cc2)cc1 | – | 27.7 µM (active)
COc1ccccc1NC(=O)c1cc2ccccc2cc1O | – | 89.8 µM (active)
CC(CN(C)C)C(C)(O)Cc1ccc(Cl)cc1 (stereo not given) | -8.95% [at 70.9 µM] (inactive) | –
C[C@H]1c2cccc(O)c2C(O)=C2C(=O)[C@]3(O)C(O)=C(C(N)=O)C(=O)[C@@H](N(C)C)[C@@H]3[C@@H](O)[C@@H]21 | -0.961% [at 70.9 µM] (inactive) | –

SMILES | activity change, negative = cytotoxicity | Potency
CCCCN1CCCC1C(=O)Nc1c(C)cc(C)cc1C (stereo not given) | -6.53% [at 70.9 µM] (inactive) | –
Cc1[nH]cnc1CN1CCc2c(c3ccccc3n2C)C1=O | -9.95% [at 70.9 µM] (inactive) | –
CCCCCCCCCI | 0.456% (inactive) | –
O=C(OC(=O)c1ccccc1)c1ccccc1 | 2.07% (inactive) | –
CN(C)CCN1C(=O)c2ccccc2N(C)c2ccccc21 | -3.96% [at 70.9 µM] (inactive) | –
CCCCCCCCCCC(=O)O | -2.94% (inactive) | –
O=C(/C=C/c1ccc(O)c(O)c1)O[C@@H]1C[C@@](OC(=O)/C=C/c2ccc(O)c(O)c2)(C(=O)O)C[C@@H](O)[C@@H]1O | 6.27% [at 70.9 µM] (inactive) | –
CC(CC1c2ccccc2CCc2ccccc21)CN(C)C (stereo not given) | -6.87% [at 70.9 µM] (inactive) | –
C/C=C/C=C/C=O | 0.522% (inactive) | –
CCCCC(CC)COP(=O)(O)O (stereo not given) | -2.87% (inactive) | –
CCC1NC(=O)c2cc(S(N)(=O)=O)c(Cl)cc2N1 (stereo not given) | -1.67% [at 70.9 µM] (inactive) | –
CCCCCCC(C)(C)C(=O)O | 7.52% (inactive) | –
O=C(Cn1ccnc1[N+](=O)[O-])NCCO | -0.914% [at 70.9 µM] (inactive) | –
CC/C=C1/OC(=O)c2ccccc21 | -4.04% (inactive) | –
CN(C)CCC=C1c2ccccc2C=Cc2ccccc21 | 0.659% [at 70.9 µM] (inactive) | –
Cc1cc(C)cc(N)c1 | -0.644% (inactive) | –
Nc1nnc(-c2ccc([N+](=O)[O-])o2)o1 | -1.37% (inactive) | –
CCC(=O)C1CC(C(C)C)CC=C1C (stereo not given) | 3.71% (inactive) | –
CN1CCCN=C1COC(=O)C(O)(c1ccccc1)C1CCCCC1 (stereo not given) | -2.7% [at 70.9 µM] (inactive) | –
CCCCCCCCN | -2.12% (inactive) | –
